Measurements: PubChem BioAssay (NCATS)
The list shows a part of the results. Inconclusive results are not listed. Calls of active or inactive are those of the source. Calls follow the shape of the dose curve; as a rule, active = well fitted inhibition curve with a large enough effect; inconclusive = small, poorly fitted or top-dose-only effect, or another doubt; inactive = no such curve, though single readings can be large or run the other way.

Molecular target: DNA polymerase eta (Homo sapiens) (UniProt Q9Y253)
Assay: qHTS for Inhibitors of Polymerase Eta: Confirmatory Assay for Cherry-picked Compounds (AID 720502)
Settings: Pol eta primer extension, TAMRA/BHQ fluorescence, 10 min
Description: The Y-family of DNA polymerases, such as the Polymerase Eta (Pol eta), are specifically involved in DNA repair. Pol eta copies undamaged DNA with a lower fidelity than other DNA-directed polymerases. However, it accurately replicates UV-damaged DNA. When thymine dimers are present, this polymerase inserts the complementary nucleotides in the newly synthesized DNA, thereby bypassing the lesion and suppressing the mutagenic effect of UV-induced DNA damage. […] Thus, while Pol eta's (and most likely iota's) normal function is to protect humans against the deleterious consequences of DNA damage, under certain conditions they can have deleterious effects on human health. As a consequence, small molecule inhibitors of Pol eta (identified from a high throughput replication assay) have potential therapeutic applications. A 1536-well format, fluorescence based, high-throughput screen (AID 588591) is developed in collaboration with the National Institute of Child Health & Human Development (NICHD) to screen for inhibitors of the Pol eta enzyme. This screen is used to validate the activity of the selected compounds from the primary assay against the human Pol eta. Inhibition is the desired outcome for this assay. NIH Chemical Genomics Center [NCGC] NIH Molecular Libraries Probe Centers Network [MLPCN] MLPCN Grant: MH090825 Assay Submitter (PI): Roger Woodgate, NICHD
Three microliters of reagents (buffer in column 3 and 4 as negative control while 10 nM Pol eta in columns 1, 2, and 5-48) were dispensed into a 1536-well black solid-bottom plate. Compounds (23 nL) were transferred via Kalypsys pin tool equipped with 1536-pin array. The plates were then incubated for 15 min at room temperature, and 1 uL of substrate was added to start the reaction for a final concentration of 50 nM. The substrate was made by the annealing of unlabeled oligodeoxynucleotide primer (59-[…]-39) and TAMRA-labeled reporter strand (59-[…]-6-TAMRA-39) to oligodeoxynucleotide template labeled with BHQ-2 (59-BHQ-2-[…]-39) described in detail at the Yamanaka et.al. (PLOS, 2012) reference paper. The assay plates were initially read after 0 min and again after 10 min of kinetic reaction using the PerkinElmer Viewlux reader equipped with 525 nm excitation and 598 nm emission filters.
Potency is read from the fitted curve at half-maximal effect.

Sequence of DNA polymerase eta (Homo sapiens) (Q9Y253 whole entry, looked up): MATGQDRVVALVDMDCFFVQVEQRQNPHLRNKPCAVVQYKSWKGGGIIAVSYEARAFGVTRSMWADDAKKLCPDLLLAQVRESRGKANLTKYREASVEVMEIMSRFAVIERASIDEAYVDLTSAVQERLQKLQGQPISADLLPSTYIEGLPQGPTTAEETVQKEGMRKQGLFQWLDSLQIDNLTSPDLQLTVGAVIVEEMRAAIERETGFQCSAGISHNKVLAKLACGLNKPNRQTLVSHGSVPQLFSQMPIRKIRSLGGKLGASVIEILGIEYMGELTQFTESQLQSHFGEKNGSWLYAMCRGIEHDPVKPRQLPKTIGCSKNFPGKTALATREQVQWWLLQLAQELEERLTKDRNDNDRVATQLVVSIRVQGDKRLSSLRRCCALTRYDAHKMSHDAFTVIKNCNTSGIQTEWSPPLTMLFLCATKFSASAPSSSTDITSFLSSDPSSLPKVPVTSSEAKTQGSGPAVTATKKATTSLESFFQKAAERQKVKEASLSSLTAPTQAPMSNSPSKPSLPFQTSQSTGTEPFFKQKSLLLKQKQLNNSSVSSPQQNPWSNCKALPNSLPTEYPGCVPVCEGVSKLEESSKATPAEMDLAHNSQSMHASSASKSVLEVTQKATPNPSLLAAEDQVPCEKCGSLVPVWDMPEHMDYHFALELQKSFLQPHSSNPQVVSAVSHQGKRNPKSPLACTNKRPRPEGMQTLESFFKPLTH

Row | SMILES | Potency
1 | CN1CCN(CCCNC(=O)c2ccc(/C=C3\Oc4ccccc4N(Cc4ccc(Cl)cc4)C3=O)cc2)CC1 | 19 µM (active)
2 | C=CC1=C(C(=O)O)N2C(=O)[C@@H](NC(=O)/C(=N/OCC(=O)O)c3csc(N)n3)[C@H]2SC1 | 3.38 µM (active)
3 | NC(CSC(c1ccccc1)(c1ccccc1)c1ccc(-c2ccccc2)cc1)C(=O)O (stereo not given) | 75.7 µM (active)
4 | Cc1c(CC(=O)N2CCN(C(=O)C3COc4ccccc4O3)CC2)c(=O)oc2c(O)c(O)ccc12 (stereo not given) | 7.57 µM (active)
5 | Cc1cc(/C=C2\SC(=O)N(C)C2=O)c(C)n1-c1cccc(C(=O)O)c1 | 30.1 µM (active)
6 | Cc1ccc2cc(/C=N/Nc3ccc(C(=O)O)cc3)c(Cl)nc2c1 | 30.1 µM (active)
7 | COC(=O)Cc1cc(=O)n(-c2nc3ccccc3s2)[nH]1 | 84.9 µM (active)
8 | ON=C1/C(=N\O)CC2(C/C1=N/O)OCCO2 | 30.1 µM (active)
9 | O=C1NN(c2ccccc2)C(=O)/C1=C/c1ccc(-c2cccc(C(=O)O)c2)o1 | 30.1 µM (active)
10 | C#Cc1ccc([C@@H]2C=C(C(=O)O)O[C@H](OCCCCO)C2)cc1 | 84.9 µM (active)
11 | Cc1ccc(-c2nn(-c3ccccc3)cc2/C=C2\SC(=S)N(CCCCCC(=O)O)C2=O)o1 | 75.7 µM (active)
12 | COc1ccc(Cl)cc1NC(=O)CCS(=O)(=O)c1ccc(Br)cc1 | 16.9 µM (active)
13 | Cc1ccc(C(=O)O)cc1-c1ccc(/C=C2\SC(=O)N(CC(=O)Nc3ccc4c(c3)OCO4)C2=O)o1 | 19 µM (active)
14 | CCc1nc2cccnc2n1-c1ccc(C(=O)O)cc1 | 10.7 µM (active)
15 | O=C(COC(=O)CCC(=O)c1cccs1)NCc1ccco1 | 75.7 µM (active)
16 | COc1ccc2[nH]c3c(C)c4cc[n+](C)cc4c(C)c3c2c1 | 9.53 µM (active)
17 | CCOc1ccccc1/C=c1\sc2nc(-c3ccco3)nn2c1=O | 60.1 µM (active)
18 | C=C(C)C(=O)O[C@H]1C/C(C)=C\C(=O)/C=C(\C)[C@H](O)[C@@H]2OC(=O)C(=C)[C@@H]21 | 75.7 µM (active)
19 | COc1ccccc1C(=O)N/C(=C/c1ccco1)C(=O)Nc1ccc(C(=O)O)cc1 | 53.6 µM (active)
20 | O=C1Nc2ccc([N+](=O)[O-])cc2C1=Nc1cccc(CO)c1 | 75.7 µM (active)

Row | SMILES | Potency
21 | O=C(Cc1ccc(S(=O)(=O)N2CCCC2)s1)NC1CCCCCC1 | 60.1 µM (active)
22 | COc1ccc(Cc2nnc(NC(=O)Cc3cccs3)s2)cc1 | 19 µM (active)
23 | CC(=O)N(C1=C(Cl)C(=O)c2ccccc2C1=O)c1ccc(C(=O)O)cc1 | 26.9 µM (active)
24 | CCOc1cccc2c1N[C@@H](c1ccc(C(=O)O)cc1)[C@H]1CC=C[C@@H]21 | 7.57 µM (active)
25 | O=C(CSc1nc2ccccc2c(=O)[nH]1)Nc1nc(-c2ccc(Br)cc2)cs1 | 75.7 µM (active)
26 | CCc1ccc2nc3sc(C(=O)Nc4nnc(CC)s4)c(N)c3cc2c1 | 60.1 µM (active)
27 | CCCN1CCN(C(=O)Cn2ncc3ccccc32)CC1 | 75.7 µM (active)
28 | N#C/C(=C\C1=C(N2CCOCC2)C(=C\c2ccccc2)/CC1)C(=O)Nc1ccccc1F | 30.1 µM (active)
29 | O=C(COC(=O)c1ccc(F)cc1F)Nc1ncccn1 | 37.9 µM (active)
30 | O=C(N/N=C/c1ccco1)c1ccc(C(=O)N/N=C/c2ccco2)o1 | 53.6 µM (active)
31 | Cc1cc(C)cc(C(=O)NC2C(=O)N3C(C(=O)O)=C(CSc4nnc(C)s4)CSC23)c1 (stereo not given) | 26.9 µM (active)
32 | O=C(Nc1ccc(S(=O)(=O)Nc2nccs2)cc1)c1cc(-c2ccncc2)nc2ccccc12 | 67.5 µM (active)
33 | Cc1cc(/C=N/Nc2ccc([N+](=O)[O-])cn2)c(C)n1-c1cccc(C(=O)O)c1 | 26.9 µM (active)
34 | O=C(O)C(c1ccccc1)N1C(=O)/C(=C\c2ccc(-c3cccc(Cl)c3)o2)SC1=S (stereo not given) | 75.7 µM (active)
35 | CSc1nnc(SCc2nc3sc(C(=O)O)c(C)c3c(=O)[nH]2)s1 | 5.36 µM (active)
36 | O=C1COc2c1ccc(O)c2O | 9.53 µM (active)
37 | NC(=O)CSc1nnc(NC(=O)c2ccc(Br)o2)s1 | 26.9 µM (active)
38 | CC1=NN(c2ccc(Cl)c(C(=O)O)c2)C(=O)/C1=C/c1ccc(-c2ccccc2[N+](=O)[O-])o1 | 75.7 µM (active)
39 | Cc1ccc(NC(=O)c2cc(-c3ccc(C)o3)nc3ccccc23)nc1 | 75.7 µM (active)
40 | Cc1oc2c(C)c3oc(=O)c(CC(=O)N[C@@H](CC(C)C)C(=O)N[C@@H](Cc4ccccc4)C(=O)O)c(C)c3cc2c1C | 47.8 µM (active)
